Sampled rows, rich in hits. Any-hit rate of the full collection: about 19%.
Pf growth 96h: Primary qHTS for delayed death inhibitors of the malarial parasite plastid, 96 hour incubation | hit rate 6.9% among 320,000 | P. falciparum luciferase reporter growth, 96 h | AID 504834, 2011 | Potency, µM (series often up to 28.7 µM), actives largely listed as inhibitors
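Parasite growth measured via integrated firefly luciferase reporter in P. falciparum. Infected erythrocytes at 2% hematocrit, 0.05% parasitemia final were treated 96 hours at 37 C under 5% CO2, and luminescence was read.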
Marburg entry inh: qHTS for inhibitors of binding or entry into cells for Marburg Virus. Marburg virus pseudotyped entry inhibition, cell reporter. Potency, µM (doses to about 37.8 µM), actives largely listed as inhibitors. AID 540276, 2011. hit rate 1.8% among 300,000; calls by dose curve; tested in HEK293 cells
CHX counter: Cycloheximide Counterscreen for Small Molecule Inhibitors of Shiga Toxin; cell reporter, cycloheximide protein synthesis inhibition counterscreen; max response, %; AID 2314, 2010; hit rate 12% among 300,000; in the data active = max response mostly above about 13%, no sharp cut-off; inactive = mostly below about 14%; also: read at 38.3 µM for the half of the compounds with a filed dose
LASV entry inh: qHTS for Inhibitors of binding or entry into cells for Lassa Virus; Potency, µM (top dose mostly 37.9 µM), hits mostly inhibitors; hit rate 1.2% among 300,000; Lassa virus pseudotype entry inhibition, cell reporter; calls by dose curve; tested in HEK293 cells; also: nearly all actives have a fitted effect of over 50% in size
Pf growth 48h: Primary qHTS for delayed death inhibitors of the malarial parasite plastid, 48 hour incubation; AID 504832, 2011; Potency, µM (doses to about 28.7 µM), actives largely listed as inhibitors; P. falciparum luciferase growth in erythrocytes, 48 h; hit rate 5.9% among 310,000
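Luminescence readout; reporter = integrated firefly luciferase in P. falciparum. RBC culture at 2% hematocrit, 0.1% parasitemia final, 37 C/5% CO2; decreased signal taken as growth inhibition.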
Shiga toxin inh: A qHTS for Small Molecule Inhibitors of Shiga Toxin; Vero cells, Shiga toxin protein synthesis inhibition reporter; inhibition, % at 38.7 µM; hit rate 9.2% among 290,000; in the data active = inhibition mostly above about 28%, no sharp cut-off; inactive = mostly below about 43%
Each line names hits and unclear results; the compound was inactive in the other large screens. Unless noted, calls follow the shape of the dose curve; as a rule, active = well fitted inhibition curve with a large enough effect; inconclusive = small, poorly fitted or top-dose-only effect, or another doubt; inactive = no such curve, though single readings can be large or run the other way.

Cc1ccc(OCC(=O)N2CCCCCCC2)cc1	Pf growth 96h inconclusive, CHX counter 15.9
Cc1cccc(C(=O)NCCC(=O)Nc2ccc(F)c([N+](=O)[O-])c2)c1	none
O=C(c1ccccc1)c1c2c(cc3sc4ccccc4[n+]13)-c1cccc3cccc-2c13	Pf growth 96h 0.47µM, Marburg entry inh inconclusive, CHX counter 27, LASV entry inh 15µM, Pf growth 48h 0.93µM, Shiga toxin inh 38
O=C(O)CCc1nc(-c2ccccc2)no1	none
Cc1nn(-c2ccc(F)cc2)c(Cl)c1/C=N/NC(=O)c1ccc(O)cc1	CHX counter 20, LASV entry inh inconclusive, Pf growth 48h inconclusive, Shiga toxin inh 61
CCOC(=O)CSc1nnc(-c2ccc3ncccc3c2)n1C	Pf growth 48h 12µM (no result: Marburg entry inh, LASV entry inh)
COc1ccccc1NC(=O)NNC(=O)CN1C(=O)COc2ccccc21	none
O=C(/C=C/c1ccc(OC2CSC2)cc1)c1ccc(Cl)cc1	Marburg entry inh inconclusive
N#C/C(=C\c1cccc(F)c1)c1nc(-c2cc3ccccc3oc2=O)cs1	none (no result: Pf growth 96h, Marburg entry inh, CHX counter, Pf growth 48h, Shiga toxin inh)
CN(C)c1cccc(C(=O)NC2CCCCCC2)c1	Marburg entry inh inconclusive, CHX counter 40, LASV entry inh inconclusive, Shiga toxin inh 43 (no result: Pf growth 96h)
COc1ccc(CCNc2oc(Cc3ccccc3)nc2C#N)cc1OC	Marburg entry inh inconclusive (no result: Pf growth 96h)
Cc1cc(C(=O)Nc2cccc(O)c2)c(C)o1	none
Cc1cc(/C=C(\C#N)C(=O)NCc2ccco2)c(C)n1C1CCCC1	CHX counter 50.9, Shiga toxin inh 85.0 (no result: Pf growth 96h)
CCN(CC)c1ccc(/C=N/NC(=O)c2nnn(-c3nonc3N)c2-c2ccc(C)cc2)cc1	Pf growth 96h 5.9µM, Pf growth 48h inconclusive (no result: Marburg entry inh, LASV entry inh)
Nc1nnnn1/N=C/c1ccccn1	Pf growth 96h 6.6µM
COc1ccc(/C=N/NC(=O)c2cc3c(OC)ccc(OC)c3[nH]2)cc1O	Pf growth 96h inconclusive, Marburg entry inh inconclusive, LASV entry inh inconclusive, Pf growth 48h 3.7µM
CCOc1ccccc1NC(=O)C(=O)CC(=O)c1ccc(OC)cc1	none (no result: Pf growth 48h)
NC(=O)c1ccc(NC(=O)COC(=O)c2c3c(nc4ccccc24)/C(=C\c2cccs2)CCC3)cc1	Marburg entry inh inconclusive, LASV entry inh inconclusive, Pf growth 48h inconclusive
Cc1ccc(SCCC(=O)N/N=C/c2ccccc2O)cc1	Pf growth 96h inconclusive, Marburg entry inh inconclusive, LASV entry inh inconclusive, Pf growth 48h 15µM
Cc1cccc(-c2n[nH]c([N+](=O)[O-])n2)c1	Pf growth 96h inconclusive
O=C(CCCN1C(=O)c2ccccc2C1=O)Nc1cccnc1	none
COc1cccc(CN2CCCC(C(=O)c3ccc4c(c3)OCO4)C2)c1OC (stereo unspecified)	Pf growth 96h inconclusive, Marburg entry inh 11µM
COc1cc(OC)c2ccc(=O)oc2c1C(CC(=O)N1CCCCC1)c1ccc2c(c1)OCO2 (stereo unspecified)	none (no result: Pf growth 96h, Marburg entry inh, LASV entry inh, Pf growth 48h)
Cc1ccc(N=Cc2cccc(O)c2O)c(C)c1	Pf growth 96h 12µM, Pf growth 48h inconclusive, Shiga toxin inh 37 (no result: LASV entry inh)
COc1cc2c(cc1OC)CN(C(=O)Cn1ccccc1=O)CC2	none (no result: Marburg entry inh, LASV entry inh)
CCOc1ccccc1N(CC(=O)N1CCCCCC1)S(=O)(=O)c1ccc(C)cc1	Pf growth 48h inconclusive
CCOC(=O)N1CCN(C(=O)CNC(=O)c2nn(-c3ccc(OC)cc3OC)c(=O)c3ccccc23)CC1	Pf growth 96h 1µM, CHX counter 25, Pf growth 48h inconclusive, Shiga toxin inh 31
COc1ccccc1NC(=O)N[C@@H](Cc1c[nH]c2ccccc12)C(=O)NN	Pf growth 96h inconclusive, Pf growth 48h inconclusive
CC(=O)Nc1nc2ccc(S(=O)(=O)N3CCCCC3)cc2s1	none
CCN1C(=O)[C@@H]2[C@@H](c3ccc(-c4ccc(OC)cc4)cc3)N3CCC[C@@]3(C(=O)OC)[C@@H]2C1=O	Pf growth 96h 12µM, Pf growth 48h 9.3µM (no result: Marburg entry inh, CHX counter, LASV entry inh, Shiga toxin inh)
Cc1ccccc1OCC(=O)NNC(=O)CSc1nc(N)cc(N)n1	Pf growth 96h 8.28µM
CC1CCN(Cc2cc(=O)oc3ccc4ccccc4c23)CC1	Pf growth 96h 8.3µM, Marburg entry inh inconclusive, Pf growth 48h 7.4µM
CCN(CC)S(=O)(=O)c1cccc(NC(=O)CCNC(=O)c2ccc([N+](=O)[O-])cc2)c1	CHX counter 14, Pf growth 48h inconclusive, Shiga toxin inh 48 (no result: Marburg entry inh, LASV entry inh)
Cc1ccc(Cl)c(OCC(=O)NCc2ccco2)c1	CHX counter 24 (no result: Pf growth 96h)
CCOC(=O)c1c(C)n(C)c2ccc(OCC(O)Cn3nc(C)cc3C)cc12 (stereo unspecified)	Marburg entry inh inconclusive, Pf growth 48h inconclusive (no result: Pf growth 96h)
O=S(=O)(NC1CCCC1)c1ccc(Br)s1	none
CSc1nccc(-c2c(-c3ccc(Cl)cc3)noc2C)n1	Pf growth 96h inconclusive (no result: Marburg entry inh, LASV entry inh)
Cc1cc(F)ccc1NC(=S)NC1CCCC1	Pf growth 48h inconclusive (no result: Marburg entry inh, LASV entry inh)
O=C(CSc1nnc(Cc2cc(=O)[nH]c(=O)[nH]2)n1-c1ccc(Cl)cc1)N1CCc2ccccc21	Pf growth 96h inconclusive, Pf growth 48h 2.9µM (no result: Marburg entry inh, LASV entry inh)
O=C(/C=C\c1ccccc1)Oc1cccc2cccnc12	Pf growth 96h 5.9µM, CHX counter 21, Pf growth 48h inconclusive (no result: Marburg entry inh, LASV entry inh)
CSc1ccccc1-c1nnc(-c2ccccc2)o1	CHX counter 59, Shiga toxin inh 95
CCC(C)(C(=O)NC1CCCCC1)N(Cc1ccco1)C(=O)CNC(=O)c1ccccc1 (stereo unspecified)	CHX counter 31, Pf growth 48h inconclusive
CCN(CC)S(=O)(=O)c1ccc(N2CCCC2)c(NC(=O)c2nn(C)c(=O)c3ccccc23)c1	Pf growth 96h 13µM, Pf growth 48h 13µM (no result: Marburg entry inh, CHX counter, LASV entry inh, Shiga toxin inh)
Cc1ccc2nc(NCc3ccccc3)c(C=NCc3cccnc3)c(=O)n2c1	Marburg entry inh inconclusive, CHX counter 14, Shiga toxin inh 30
CC(=O)Oc1ccccc1/C=C/c1ccc2ccccc2[n+]1C	CHX counter 43, Pf growth 48h inconclusive, Shiga toxin inh 107 (no result: Marburg entry inh, LASV entry inh)
CCCCC(=O)NC(c1ccc(Cl)cc1)c1ccc2cccnc2c1O (stereo unspecified)	Marburg entry inh 4µM, LASV entry inh inconclusive (no result: Pf growth 96h, CHX counter, Pf growth 48h, Shiga toxin inh)
CCN(CC)CCCOc1ccc(C)cc1Br	Pf growth 96h inconclusive, Marburg entry inh inconclusive (no result: Pf growth 48h)
COc1ccc(CCN(C)C(=O)CCNC(=O)c2ccc(Br)cc2)cc1OC	Pf growth 96h inconclusive, Pf growth 48h inconclusive
Oc1ccc(-c2nnc(-c3ccccc3)c(-c3ccccc3)n2)cc1	Pf growth 96h inconclusive (no result: Marburg entry inh, LASV entry inh)
CN1C(=O)C(c2nnc(Nc3cccc4ccccc34)s2)C2CC1(C)Oc1ccccc12 (stereo unspecified)	Pf growth 96h 4.65µM, Marburg entry inh inconclusive, LASV entry inh inconclusive, Pf growth 48h inconclusive
O=C(NCC(c1ccco1)N1CCN(c2ccccc2F)CC1)C1CCCCC1 (stereo unspecified)	Marburg entry inh inconclusive, Pf growth 48h 12µM (no result: CHX counter, Shiga toxin inh)

From PubChem
